According to PubChem BioAssay:
Active and inactive are the calls of the source.

Experiments:
[1] = test system: PRMT1 (protein arginine N-methyltransferase 1); assay: small molecules binding arginine methyltransferase PRMT1 – biochemical, small-molecule microarray, 635 nm fluorescence, primary screen (AID 1088); conditions: higher = more signal;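 also: binding of Prmt1 protein to compounds spotted on small-molecule microarray slides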
[2] = growth effects on S. cerevisiae YJM789 – YJM789 clinical isolate, OD600, 24 h, basal, primary screen (AID 1089); conditions: higher = more signal, called active from +8 up or from −8 down;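 also: growth of clinical yeast isolate S. cerevisiae YJM 789 seeded 1000 cells per well; test concentration not given here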
[3] = S. pombe growth modifiers, basal conditions – strain 972, OD600, 24 h, no modulator, primary screen (AID 1090);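 also: basal condition with compound alone and no growth modifier present; test concentration not given here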; conditions: S. pombe 972 growth, higher = more signal, called active from +8 up or from −8 down
[4] = budding yeast growth modifiers under rapamycin – strain BY4716, OD600, 96 h, primary screen (AID 1091); also: test concentration not given here; conditions: S. cerevisiae BY4716 + rapamycin, higher = more signal, called active from +8 up or from −8 down
[5] = target: Torsin-1A-interacting protein 2 (Homo sapiens) (UniProt Q8NFQ8); assay: small molecules binding lysate-expressed LULL1 – cell lysate, human LULL1 lysate, 635/667 nm fluorescence, primary screen (AID 1092); conditions: small-molecule microarray, hLULL1 lysate binding, 635 nm fluorescence; higher = more signal;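 also: probe is lysate of COS7 cells overexpressing human LULL1; score merges per-feature 667 nm fluorescence with signal-to-noise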
[6] = optical density change of DRC41 E. coli – strain DRC41, OD650, 24 h, E. coli filamentation project, primary screen (AID 1093);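 also: MC1000 strain lacking acrAB efflux and sulA so SOS filamentation is blocked; test concentration not given here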; conditions: E. coli DRC41 growth, higher = more signal, called active from +8 up or from −8 down
[7] = probe aLefty2 binding to arrayed compounds – biochemical, biotinylated probe, 635/667 nm fluorescence, primary screen (AID 1094); conditions: small-molecule microarray, higher = more signal;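 also: score merges spot fluorescence near 667 nm with spot signal-to-noise ratio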
[8] = test system: Noggin (protein binding on small-molecule microarray); assay: small molecules binding Noggin protein – biochemical, 635/667 nm fluorescence, primary screen (AID 1095); conditions: 635 nm fluorescence, higher = more signal;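 also: score merges 667 nm feature fluorescence with signal to noise over triplicate slides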
[9] = target: Neurogenic locus notch homolog protein 3 (Homo sapiens) (UniProt Q9UM47); assay: small molecules binding NOTCH3 protein – biochemical, 635/667 nm fluorescence, primary screen (AID 1096); conditions: small-molecule microarray, 635 nm fluorescence, higher = more signal
[10] = probe aEGFR binding to arrayed compounds – biochemical, biotinylated probe, 635/667 nm fluorescence, primary screen (AID 1097); conditions: small-molecule microarray, higher = more signal;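 also: probe is a biotinylated anti-EGFR antibody binding compounds printed on slides; score combines fluorescence near 667 nm and signal to noise of each spot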

Sequence of Torsin-1A-interacting protein 2 (Homo sapiens) (Q8NFQ8 whole entry, looked up): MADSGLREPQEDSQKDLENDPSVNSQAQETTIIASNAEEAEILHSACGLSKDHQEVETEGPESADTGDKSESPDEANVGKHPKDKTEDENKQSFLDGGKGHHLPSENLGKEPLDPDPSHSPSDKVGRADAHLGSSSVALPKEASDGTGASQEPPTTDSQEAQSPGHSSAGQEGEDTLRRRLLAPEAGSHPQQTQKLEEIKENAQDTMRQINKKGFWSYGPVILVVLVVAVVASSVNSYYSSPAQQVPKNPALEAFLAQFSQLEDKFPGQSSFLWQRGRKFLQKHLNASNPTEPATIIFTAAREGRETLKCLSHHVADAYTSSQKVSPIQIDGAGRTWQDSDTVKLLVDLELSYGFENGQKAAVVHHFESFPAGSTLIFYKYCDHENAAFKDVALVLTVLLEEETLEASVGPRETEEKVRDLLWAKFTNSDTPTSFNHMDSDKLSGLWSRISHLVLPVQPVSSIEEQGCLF
Sequence of Neurogenic locus notch homolog protein 3 (Homo sapiens) (Q9UM47 whole entry, looked up): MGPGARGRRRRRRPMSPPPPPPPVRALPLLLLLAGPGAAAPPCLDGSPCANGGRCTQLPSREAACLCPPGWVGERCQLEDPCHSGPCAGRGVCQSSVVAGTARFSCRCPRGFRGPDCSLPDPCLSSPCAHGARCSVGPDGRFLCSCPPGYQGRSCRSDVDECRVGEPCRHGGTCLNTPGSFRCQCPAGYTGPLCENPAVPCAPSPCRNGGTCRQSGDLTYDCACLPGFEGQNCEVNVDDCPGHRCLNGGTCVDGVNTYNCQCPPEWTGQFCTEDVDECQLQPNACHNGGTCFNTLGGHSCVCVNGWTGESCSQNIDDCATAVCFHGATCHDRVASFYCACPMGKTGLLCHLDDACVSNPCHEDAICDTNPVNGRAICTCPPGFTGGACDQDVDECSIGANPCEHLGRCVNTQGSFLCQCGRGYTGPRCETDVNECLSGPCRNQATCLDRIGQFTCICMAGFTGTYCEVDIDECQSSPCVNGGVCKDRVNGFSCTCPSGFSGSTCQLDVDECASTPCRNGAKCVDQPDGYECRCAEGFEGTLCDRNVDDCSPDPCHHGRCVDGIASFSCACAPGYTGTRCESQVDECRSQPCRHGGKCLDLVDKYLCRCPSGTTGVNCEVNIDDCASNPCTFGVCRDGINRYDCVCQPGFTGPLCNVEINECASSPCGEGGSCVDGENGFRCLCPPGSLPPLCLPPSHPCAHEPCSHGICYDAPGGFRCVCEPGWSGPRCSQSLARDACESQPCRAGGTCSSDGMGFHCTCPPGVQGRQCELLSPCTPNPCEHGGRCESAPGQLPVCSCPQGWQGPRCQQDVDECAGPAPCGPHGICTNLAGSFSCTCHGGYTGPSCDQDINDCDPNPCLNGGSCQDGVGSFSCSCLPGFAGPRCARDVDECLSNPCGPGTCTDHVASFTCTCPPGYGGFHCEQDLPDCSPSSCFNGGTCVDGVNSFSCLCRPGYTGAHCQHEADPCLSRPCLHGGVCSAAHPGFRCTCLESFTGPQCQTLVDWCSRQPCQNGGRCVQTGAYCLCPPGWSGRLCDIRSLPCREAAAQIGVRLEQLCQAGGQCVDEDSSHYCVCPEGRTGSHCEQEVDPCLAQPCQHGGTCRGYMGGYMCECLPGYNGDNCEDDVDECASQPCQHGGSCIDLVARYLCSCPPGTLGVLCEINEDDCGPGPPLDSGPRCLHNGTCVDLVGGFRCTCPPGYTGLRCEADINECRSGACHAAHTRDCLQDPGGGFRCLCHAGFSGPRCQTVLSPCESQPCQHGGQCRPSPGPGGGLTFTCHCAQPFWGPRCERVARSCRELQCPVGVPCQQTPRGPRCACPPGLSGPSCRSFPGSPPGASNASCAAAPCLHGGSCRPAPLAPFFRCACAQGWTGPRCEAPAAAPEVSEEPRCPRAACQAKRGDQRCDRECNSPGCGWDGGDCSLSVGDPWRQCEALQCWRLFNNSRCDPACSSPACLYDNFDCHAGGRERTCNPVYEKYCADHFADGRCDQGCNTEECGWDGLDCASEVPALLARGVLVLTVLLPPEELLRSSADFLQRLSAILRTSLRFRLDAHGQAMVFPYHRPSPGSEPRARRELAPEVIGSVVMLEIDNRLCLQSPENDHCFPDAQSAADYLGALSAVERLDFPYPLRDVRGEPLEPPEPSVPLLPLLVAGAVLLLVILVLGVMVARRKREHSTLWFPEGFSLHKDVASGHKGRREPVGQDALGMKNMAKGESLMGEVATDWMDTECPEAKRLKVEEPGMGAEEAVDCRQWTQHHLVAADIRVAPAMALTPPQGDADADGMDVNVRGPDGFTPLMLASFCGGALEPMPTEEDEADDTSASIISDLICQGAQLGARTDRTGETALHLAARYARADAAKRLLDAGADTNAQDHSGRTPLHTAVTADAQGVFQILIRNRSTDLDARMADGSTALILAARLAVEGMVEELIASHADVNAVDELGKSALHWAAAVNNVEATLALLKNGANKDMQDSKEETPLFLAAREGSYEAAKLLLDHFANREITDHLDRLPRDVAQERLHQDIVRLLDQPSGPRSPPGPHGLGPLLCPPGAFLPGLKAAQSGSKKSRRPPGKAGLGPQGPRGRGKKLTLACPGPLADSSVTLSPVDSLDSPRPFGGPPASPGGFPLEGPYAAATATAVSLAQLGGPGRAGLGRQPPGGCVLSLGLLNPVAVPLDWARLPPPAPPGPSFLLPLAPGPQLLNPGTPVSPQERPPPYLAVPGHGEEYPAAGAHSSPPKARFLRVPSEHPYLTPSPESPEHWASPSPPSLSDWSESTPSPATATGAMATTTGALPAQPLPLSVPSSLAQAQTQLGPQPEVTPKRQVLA

SMILES | composite z-score [1] | z-score [2] | z-score [3] | z-score [4] | composite z-score [5] | z-score [6] | composite z-score [7] | composite z-score [8] | composite z-score [9] | composite z-score [10]
C=C(C)C1CN([C@H](CO)c2ccccc2)C(=O)/C1=C\c1ccccc1 (stereo not given in full) | 0.464 | -0.334 (inactive) | -3.2 (inactive) | -0.481 (inactive) | -0.302 | 1.82 (inactive) | -0.0931 | 0.467 | 0.0584 | -0.167
COc1ccc(C#Cc2ccc3c(c2)[C@]2(C(=O)N3)[C@H](c3ccccc3OCCO)N3[C@H](c4ccccc4)[C@H](c4ccccc4)OC(=O)[C@H]3[C@@H]2C(=O)NC[C@H](O)c2ccccc2)cc1 | 1.54 | 2.42 (inactive) | 2.18 (inactive) | 2.92 (inactive) | 3 | 2.11 (inactive) | -0.0168 | 1.58 | 1.08 | 0.095
COC(=O)[C@@]1(Cc2ccc(F)cc2)[C@H]2c3cc(C(=O)N4CCCC4)n(CCc4c[nH]c5cc(F)ccc45)c3C[C@H]2CN1C(=O)c1ccccc1 | 0.765 | 0.0277 (inactive) | 1.24 (inactive) | 1.94 (inactive) | 3.39 | -0.167 (inactive) | 0.605 | 0.344 | 1.02 | 0.756
Cc1ccc(S[C@]2(C(=O)NCc3ccccc3)CC(=O)N(Cc3ccccc3Cl)[C@@H]2c2ccc(CO)cc2)cc1 | 1.17 | 0.373 (inactive) | -0.0114 (inactive) | 0.227 (inactive) | 2.07 | -2.31 (inactive) | 0.145 | -0.761 | -0.0303 | -0.258
COC(=O)C(CC#Cc1ccc2c(c1)[C@]1(C(=O)N2)[C@H](C(=O)NC[C@H](O)c2ccccc2)[C@H]2C(=O)O[C@H](c3ccccc3)[C@H](c3ccccc3)N2[C@@H]1c1ccc(O)cc1)C(=O)OC | 0.356 | 0.542 (inactive) | 0.793 (inactive) | 0.162 (inactive) | 0.719 | -1.02 (inactive) | -0.055 | 0.264 | 0.401 | -0.0509
O=C1c2ccccc2[C@@]2(Cc3ccccc3N(CC(F)(F)F)C2=O)[C@H](c2ccc(CO)cc2)N1Cc1ccccc1 | 0.349 | 0.633 (inactive) | -0.269 (inactive) | -1.49 (inactive) | -0.117 | -1.91 (inactive) | -0.147 | 0.666 | -0.242 | -0.177
COCCCNC(=O)[C@@]1(Cc2ccccc2I)c2ccccc2C(=O)N(C2CCCCC2)[C@H]1c1ccc(CO)cc1 | 1.51 | -1.83 (inactive) | -0.856 (inactive) | -1.11 (inactive) | 2.97 | 0.0355 (inactive) | -0.106 | 0.556 | 0.337 | -0.0512
COCCCNC(=O)[C@]1(Cc2ccccc2N=[N+]=[N-])N=C(c2ccc(OCCCO)cc2)O[C@@H]1c1ccccc1 | 1.46 | -1.51 (inactive) | -0.982 (inactive) | 2.48 (inactive) | 3.23 | 1.1 (inactive) | 0.692 | -0.0042 | 0.901 | 0.377
COCCOC(=O)N1C(=O)[C@@]2(c3cc(C#CCNC(N)=O)ccc31)[C@H](c1ccccc1OCCO)N1[C@H](c3ccccc3)[C@H](c3ccccc3)OC(=O)[C@H]1[C@@H]2C(=O)N1CCCCCCC1 | 1.49 | 0.221 (inactive) | 0.47 (inactive) | 2.37 (inactive) | 1.79 | -0.515 (inactive) | 0.365 | 0.911 | 1.11 | -0.0121
CCCCCCc1nc(Cc2cc(OC)c(OC)c(OC)c2)c(C)c2c1[Si](C(C)C)(C(C)C)OC2 | 0.829 | -0.42 (inactive) | -1.61 (inactive) | -0.0746 (inactive) | 0.377 | 1.59 (inactive) | -0.0487 | -0.0156 | -0.143 | 0.0172
C[N+](C)(C)CCCC[C@@H]1NC(=O)[C@H]2C[C@@H](C(=O)O)[C@@H](c3ccc(O)cc3)N2C1=O | 0.777 | -1.56 (inactive) | -1.28 (inactive) | -0.5 (inactive) | 2.61 | 1.26 (inactive) | -0.0481 | 0.447 | 0.5 | -0.158
CC(C)Cc1ccc(CN2CC[C@@H](NC(=O)c3ccccc3)C2)cc1 | -0.174 | -0.216 (inactive) | -21.2 (active) | 0.237 (inactive) | -0.0003 | -0.219 (inactive) | -0.167 | 0.666 | -0.0255 | -0.157
COc1ccc(CCNC(=O)[C@@H]2c3ccccc3C(=O)N(Cc3cc(F)cc(C(F)(F)F)c3)[C@H]2c2ccc(CO)cc2)cc1 | 1.54 | -0.0253 (inactive) | -0.131 (inactive) | 0.142 (inactive) | 2.21 | 1.02 (inactive) | 0.159 | 0.415 | 0.195 | 0.179
O=C1OC[C@@H](c2ccccc2)n2cc(/C=C/c3ccccc3)cc21 | -0.329 | -0.154 (inactive) | -2.68 (inactive) | 0.614 (inactive) | -0.0278 | 1.45 (inactive) | -0.0042 | -0.364 | -0.0623 | -0.108
CN(C)CCCCCCNC(=O)[C@@H]1C[C@@H]2C(=O)N[C@@H](CCCC[N+](C)(C)C)C(=O)N2[C@@H]1c1cccc(OCCO)c1 | -0.357 | -3.6 (inactive) | -1 (inactive) | -1.17 (inactive) | 2.79 | 0.797 (inactive) | 0.141 | -0.349 | 0.363 | -0.108
C=CC[C@H](O)c1ccc(O)c2ccccc12 | 1.56 | -7.13 (inactive) | -17.9 (active) | 8.59 (active) | 1.71 | 1.49 (inactive) | 0.0277 | 1.07 | 1.07 | -0.0151
CCCNC(=O)[C@@]1(Sc2ccc(C)cc2)CC(=O)N(Cc2cc(C(F)(F)F)cc(C(F)(F)F)c2)[C@@H]1c1ccc(CO)cc1 | 0.805 | -0.0276 (inactive) | -1.16 (inactive) | -0.835 (inactive) | 1.8 | -0.212 (inactive) | -0.122 | -1.13 | -0.542 | -0.165
CCCCN1CC=CC23O[C@@H]4/C=C\CCC(C)OC(=O)C4[C@H]2C(=O)N(CCO)[C@@H]3C1=O (stereo not given in full) | -0.314 | -1.64 (inactive) | -1.02 (inactive) | -1.2 (inactive) | 3.4 | 2.26 (inactive) | 0.0469 | -0.19 | -0.342 | -0.157
CCOC(=O)C[C@H]1[C@H](OC(=O)Cc2ccc3c(c2)OCO3)[C@@H](NC(=O)CC(C)C)c2cc(OCCCO)ccc2N1C(=O)c1ccc2ccccc2n1 | 0.516 | -0.0651 (inactive) | -0.943 (inactive) | -0.0443 (inactive) | 0.452 | 0.431 (inactive) | -0.145 | 0.988 | 0.647 | -0.178
CCCC=C(CCC)[C@@H](NC(=O)c1ccc(C(=O)OC)cc1)c1ccc(C(=O)OC)cc1 | 0.0599 | 0.57 (inactive) | 0.311 (inactive) | 0.182 (inactive) | 2.85 | -1.29 (inactive) | 0.177 | 0.294 | 0.251 | 0.0173
C=CCNC(=O)[C@H]1[C@@H]2C(=O)O[C@@H](c3ccccc3)[C@@H](c3ccccc3)N2[C@@H](c2ccc(O)cc2)[C@]12C(=O)Nc1ccccc12 | 1.05 | 1.14 (inactive) | 0.118 (inactive) | 1.37 (inactive) | 2.75 | 1.68 (inactive) | -0.193 | -0.0122 | -0.537 | -0.177
COC(=O)C(CC#Cc1ccc2c(c1)[C@]1(C(=O)N2)[C@H](c2ccc(OCCO)cc2)N2[C@H](c3ccccc3)[C@H](c3ccccc3)OC(=O)[C@H]2[C@@H]1C(N)=O)C(=O)OC | 1.06 | 1.76 (inactive) | 1.23 (inactive) | 6.23 (inactive) | 2.03 | -0.0446 (inactive) | -0.134 | 0.122 | 0.0497 | -0.19
CCCN1C(=O)[C@@]2(c3ccc([N+](=O)[O-])cc3)CC(=O)N(C3CCCCC3)[C@@H]2c2ccc(CO)cc21 | 0.254 | -0.383 (inactive) | 1.29 (inactive) | -0.117 (inactive) | -0.298 | -0.0384 (inactive) | 0.198 | 0.73 | -0.327 | 0.0785
C=C(C(=O)CC[C@@H](OC(=O)c1cccnc1)c1cccc(OCCO)c1)C(C)C | 0.271 | -1.11 (inactive) | -0.0738 (inactive) | 1.04 (inactive) | -0.826 | 1.12 (inactive) | -0.0962 | 0.597 | 0.144 | 0.0391
Cc1ccc(S[C@]2(C(=O)NCC(C)C)CC(=O)N(C(C)C)[C@@H]2c2ccc(CO)cc2I)cc1 | 1.53 | -1.68 (inactive) | -2.56 (inactive) | -0.0302 (inactive) | 0.979 | 0.97 (inactive) | 0.0968 | -1.6 | -0.0735 | -0.127
CO[C@H]1O[C@H](CO)[C@@H](OC(=O)CCc2ccccc2)[C@@H]2OC(=O)[C@@H](Cc3ccc4ccccc4c3)C/C=C/C[C@H](Cc3ccc4ccccc4c3)C(=O)O[C@@H]12 | 0.505 | -2.4 (inactive) | -2.22 (inactive) | 11.7 (active) | 0.784 | 0.149 (inactive) | -0.138 | -0.701 | -1.26 | -0.206
Cc1cccc([C@H]2C[C@H]3C(Br)=C[C@@]2(CO)C(=O)[C@]32CO2)c1 | 0.378 | -1.54 (inactive) | -2.89 (inactive) | -0.75 (inactive) | 2.39 | -0.316 (inactive) | -0.114 | 0.783 | 0.353 | -0.219
CN(C)C(=O)[C@]1(CCS(=O)(=O)c2ccccc2)N=C(c2ccc(OCCCO)cc2)O[C@@H]1c1ccccc1CN=[N+]=[N-] | 1.55 | 0.106 (inactive) | 0.349 (inactive) | 2.18 (inactive) | 3.48 | 0.157 (inactive) | -0.0079 | 0.136 | 1.09 | -0.025
